# KinaseGlo FLuc: counter-screen: inhibitors of Kinase-Glo firefly luciferase | Q27757 | Kinase-Glo luciferase, ATP luminescence, 8 min | Potency, µM (top dose mostly 38.3 µM), without a hit: at the top dose activity change, negative = inhibition, actives largely listed as inhibitors | 200,000 tested, 0.28% active | AID 1379; also: % is scaled to controls: 0 for no effect and ±100 for the full control effect; nearly all actives have a fitted effect of over 60% in size
#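 Compound is pinned into ATP-containing buffer (10 uM ATP, imidazole pH 7.2, 7 mM MgCl2). Kinase-Glo luciferase reagent is then added. Light output is recorded following an 8-min room-temperature incubation.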
# NPC1 promoter act: activates the NPC1 promoter | 320,000 tested, 2.4% active | Potency, µM (highest dose often 9.22 µM), for inactives: at the top dose activation, hits mostly activators | Huh7 NPC1 promoter luciferase reporter, 24 h; also: % of control where 0% means no effect; nearly all actives have a fitted effect of over 60% in size
#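 Huh7 reporter cells (NPC1 promoter driving luciferase) are dosed with compound for 24 h at 37 °C, 5% CO2; luciferase detection reagent is then added and luminescence measured after 10 min at ambient temperature.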
# Rab9 prom act: Rab9 promoter activation. Huh7 Rab9 promoter-luciferase reporter, luminescence, 24 h. 320,000 tested, 2.8% active. AID 485297. Potency, µM (titrated, usually from 9.22 µM), inactives show at the top dose activation, negative = inhibition, usual class: activators; also: % of control where 0% means no effect; nearly all actives have a fitted effect of over 60% in size
#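 Quantitative HTS format; Huh7 Rab9-luciferase reporter cells (1500/well) receive compound 2 h post-plating, incubate 24 h at 37 °C, then get luciferase reagent for 10 min before luminescence reading.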
# SMN2 splice up: increases expression of the SMN2 splice variant | HEK293 SMN2-luciferase splicing reporter, luminescence, 30-36 h | Potency, µM (top dose mostly 46.1 µM), inactives show top-dose activity change, positive = activation, most hits filed as activators | 210,000 tested, 2.8% active | AID 1458; also: % of control where 0% means no effect; nearly all actives have a fitted effect of over 55% in size
#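 HEK293 cells carry an SMN2 minigene-luciferase reporter in which exon 7 inclusion puts luciferase in frame. Cells were seeded at 2000 cells/well, attached for 10-12 hours, then exposed to compounds for 30-36 hours at 37C before ONE-Glo luminescence.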
# FLuc counter: counter-screen for miR-21 project: firefly luciferase inhibitors or activators | purified FLuc, Km substrates, luminescence inhibition | P08659 | Potency, µM (doses to about 57.5 µM), for the others: at the highest dose activity change, negative = inhibition, most hits filed as inhibitors | AID 588342 | 360,000 tested, 6.9% active;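 also: plate controls were vehicle for no effect and reference inhibitor for full effect; nearly all actives have a fitted effect of over 55% in size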
# Target sequence (P08659 whole entry, looked up): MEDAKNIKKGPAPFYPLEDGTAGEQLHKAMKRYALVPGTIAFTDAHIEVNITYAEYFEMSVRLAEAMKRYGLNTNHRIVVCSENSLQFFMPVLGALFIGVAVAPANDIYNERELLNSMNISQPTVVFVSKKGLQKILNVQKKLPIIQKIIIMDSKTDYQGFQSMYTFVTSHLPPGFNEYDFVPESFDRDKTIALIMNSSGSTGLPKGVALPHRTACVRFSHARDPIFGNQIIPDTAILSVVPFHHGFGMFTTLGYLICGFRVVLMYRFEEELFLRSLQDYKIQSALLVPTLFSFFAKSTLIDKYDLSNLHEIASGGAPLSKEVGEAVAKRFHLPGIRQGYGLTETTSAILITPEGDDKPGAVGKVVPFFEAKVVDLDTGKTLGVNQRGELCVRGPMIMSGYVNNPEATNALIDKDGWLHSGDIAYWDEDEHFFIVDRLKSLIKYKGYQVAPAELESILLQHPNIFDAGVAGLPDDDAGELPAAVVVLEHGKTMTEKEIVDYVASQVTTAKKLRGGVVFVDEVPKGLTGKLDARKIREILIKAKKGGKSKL
#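 Purified P. pyralis luciferase (10nM final) with 10uM D-luciferin and 10uM ATP (Km levels) in 50mM Tris acetate pH 7.5, 10mM Mg acetate, 0.01% Tween-20, 0.05% BSA; qHTS 6-point titration, ~60 µM downward; luminescence read.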
# Starred values were filed as active, the others as inactive; ? = inconclusive; . = not tested or not shown; [ ] = dose if it differs, or a comment. A selection: hits, their analogues and other compounds. The true share with any hit is near 7.3%. Calls follow the shape of the dose curve; as a rule, active = well fitted curve in the direction sought with a large enough effect; inconclusive = small, poorly fitted or top-dose-only effect, or another doubt; inactive = no such curve, though single readings can be large; an effect the other way counts as inactive or inconclusive. Potency is read from the fitted curve at half-maximal effect.
SMILES,KinaseGlo FLuc,NPC1 promoter act,Rab9 prom act,SMN2 splice up,FLuc counter
COC(=O)c1sc(NC(=S)NC(=O)c2ccccc2Cl)nc1C,-1%,?,?,24%,6.7µM*
Cc1nc2cc(NC(=O)c3ccc([N+](=O)[O-])s3)ccc2s1,.,19%,?,.,3.8µM*
Cc1ccc(N2CCN(c3ccc(NCc4nc5ccccc5n4C)cc3)CC2)cc1,-3%,0%,2%,-25%,-19%
COCCNC(=O)c1ccc2c(c1)nc(C)n2-c1cccc(Cl)c1,.,-4%,1%,.,-1%
CCOC(=O)c1sc(-c2ccccn2)nc1C,-3%,-2%,6%,17%,27µM*
O=c1c2ccccc2cnn1-c1nc2ccccc2[nH]1,2µM*,0.1µM*,?,.,0.17µM*
COc1cc(C(=O)Nc2ccc3c(c2)CCN3C(C)=O)cc(OC)c1OC,-3%,-25%,-21%,?,?
CCc1ccccc1NC(=O)CN(C)C(=O)CSc1nnc(Nc2cccc(C)c2)s1,-3%,1%,-1%,9%,12µM*
COc1ccc(CC(=O)Nc2cc3oc4ccccc4c3cc2OC)cc1,1%,?,?,14µM*,15µM*
CN(C)Cc1cc(C(C)(C)C)cc(CNC2CCCCC2)c1O,-4%[7.66 µM],.,.,-13%[9.22 µM],.
Cc1ccc(-c2nnc(/C=C/c3ccccc3)o2)cc1,-3%,22%,18%,18µM*,17µM*
O=[N+]([O-])c1cc(-c2nc(-c3ccccc3)no2)ccc1N1CCOCC1,.,.,.,.,4%
O=C(/C=C\c1ccccc1)NC1CC(=O)N(c2ccccc2)C1 (centres undefined),.,.,.,.,1%
COc1ccc(/C=N/c2nc3ccccc3n2CCN2CCCCC2)cc1OC,17%,-3%,-2%,7%,-9%
O=C(N/N=C/c1ccc(Cl)s1)C(O)c1ccccc1 (centres undefined),.,-2%,11%,.,-12%
COC(CNC(=O)c1cccnc1)OC,-3%,-6%,-3%,.,0%
O=C(CN1CCN(c2ccccn2)CC1)Nc1ccc2ccccc2c1,-4%,11%,21%,-22%,17µM*
O=C(O)c1ccccc1NS(=O)(=O)c1ccc(Cl)c(Cl)c1,-2%,.,.,.,.
Clc1ccc(-c2nnc(N3CCCC3)nn2)cc1,-10%,?,0.32µM*,6.3µM*,1.2µM*
O=c1cc(-c2ccccc2)[nH]c2ccc(Cl)cc12,-1%[39.9 µM],.,.,.,.
CCOC(=O)CNC(=O)c1ccc2[nH]c3ccccc3c2c1,2%,-4%,-3%,-7%,17µM*
Cc1ccnc(Nc2nc(-c3ccc(F)cc3)cs2)c1,.,1.8µM*,2.5µM*,.,0.85µM*
CCc1cc(C=NC2CCCCC2)c(O)s1,-4%,?,3.5µM*,18%,?
CCn1c(C)cc(O)c(C(=O)Nc2cccc(Cl)c2)c1=O,.,28%,?,.,-5%
COc1ccc(C2c3c(n(C)c4ccccc34)C(=O)N2CC(=O)Nc2ccc(C)cc2Cl)cc1 (centres undefined),.,.,.,.,-9%
SMILES,KinaseGlo FLuc,NPC1 promoter act,Rab9 prom act,SMN2 splice up,FLuc counter
CCOc1ccc(CNC(=O)c2ccc3c(Cl)c4c(nc3c2)CCCC4)cc1,.,.,.,-3%,-14%
CCOc1ccc(NC(=O)c2ccc3c(SCC(=O)O)c4c(nc3c2)CCC4)cc1,.,.,.,-65%,24µM*
CCOC(=O)c1sc2nc(C)nc(NCc3cccnc3)c2c1C,-1%,1%,4%,-3%,-3%
N/C(=N\OC(=O)COc1ccccc1Cl)c1ccccn1,-9%,3.2µM*,2.5µM*,13µM*,4.8µM*
CC(=O)c1sc(NC(=O)c2cccnc2Cl)nc1C,-12%,11%,22%,.,?
COc1cc(C(=O)N/N=c2/sc3ccccc3n2C)cc(OC)c1OC,0%,5%,5%,-67%[1.84 µM],0%
Clc1ccccc1OCc1nc(-c2ccncc2)no1,2%,2.8µM*,2µM*,13µM*,11µM*
COc1ccc(/C=C2\Oc3cc(OC(=O)N4CCOCC4)ccc3C2=O)cc1,.,28%,-1%,.,6.7µM*
